Measured values: ChEMBL document CHEMBL3988442, “University of Dundee, Small-Polar-MMV Screening Library” (2021)
For some of these results: Results with a measured potency or affinity are listed apart.

Assays:
Parameters in all cases: scale not given: direction of the effect not stated beside the values
[1] = molecular target: Protein translocase subunit SecA (Escherichia coli (strain K12)) (UniProt P10408); test: Assay to Identify E. coli SecA ATPase Inhibitors; assay type: functional; settings: 30 µM
Chain of Protein translocase subunit SecA (Escherichia coli (strain K12)) (P10408 whole entry): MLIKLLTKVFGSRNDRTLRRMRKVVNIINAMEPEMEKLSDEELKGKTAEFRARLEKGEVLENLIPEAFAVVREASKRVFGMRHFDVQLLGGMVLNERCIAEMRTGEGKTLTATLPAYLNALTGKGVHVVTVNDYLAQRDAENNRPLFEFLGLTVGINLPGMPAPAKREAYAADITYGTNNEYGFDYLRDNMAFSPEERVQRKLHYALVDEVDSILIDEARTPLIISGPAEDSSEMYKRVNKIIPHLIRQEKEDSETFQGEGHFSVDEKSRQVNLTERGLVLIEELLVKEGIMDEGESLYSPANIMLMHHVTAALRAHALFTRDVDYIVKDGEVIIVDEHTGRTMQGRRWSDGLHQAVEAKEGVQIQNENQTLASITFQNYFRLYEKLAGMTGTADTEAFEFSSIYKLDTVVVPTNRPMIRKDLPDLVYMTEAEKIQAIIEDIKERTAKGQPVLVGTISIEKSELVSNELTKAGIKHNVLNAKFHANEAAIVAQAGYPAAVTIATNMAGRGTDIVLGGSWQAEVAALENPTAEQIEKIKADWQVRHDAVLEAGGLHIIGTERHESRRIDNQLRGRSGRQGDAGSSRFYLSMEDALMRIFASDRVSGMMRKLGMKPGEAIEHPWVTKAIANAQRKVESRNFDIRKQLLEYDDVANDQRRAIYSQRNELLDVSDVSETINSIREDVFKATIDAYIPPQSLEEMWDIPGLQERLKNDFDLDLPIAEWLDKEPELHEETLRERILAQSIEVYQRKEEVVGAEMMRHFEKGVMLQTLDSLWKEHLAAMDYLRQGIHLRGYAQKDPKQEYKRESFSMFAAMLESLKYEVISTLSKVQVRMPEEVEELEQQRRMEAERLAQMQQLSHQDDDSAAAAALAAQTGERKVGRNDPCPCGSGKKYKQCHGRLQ

[2] = molecular target: T1, Ubiquitin-activating enzyme e1, putative (Leishmania donovani (strain BPK282A1)) (UniProt E9BSI1); test: Leishmania donovani Ubiquitin Activating Enzyme (LdE1); assay type: functional; settings: 30 µM
T1 sequence (whole entry): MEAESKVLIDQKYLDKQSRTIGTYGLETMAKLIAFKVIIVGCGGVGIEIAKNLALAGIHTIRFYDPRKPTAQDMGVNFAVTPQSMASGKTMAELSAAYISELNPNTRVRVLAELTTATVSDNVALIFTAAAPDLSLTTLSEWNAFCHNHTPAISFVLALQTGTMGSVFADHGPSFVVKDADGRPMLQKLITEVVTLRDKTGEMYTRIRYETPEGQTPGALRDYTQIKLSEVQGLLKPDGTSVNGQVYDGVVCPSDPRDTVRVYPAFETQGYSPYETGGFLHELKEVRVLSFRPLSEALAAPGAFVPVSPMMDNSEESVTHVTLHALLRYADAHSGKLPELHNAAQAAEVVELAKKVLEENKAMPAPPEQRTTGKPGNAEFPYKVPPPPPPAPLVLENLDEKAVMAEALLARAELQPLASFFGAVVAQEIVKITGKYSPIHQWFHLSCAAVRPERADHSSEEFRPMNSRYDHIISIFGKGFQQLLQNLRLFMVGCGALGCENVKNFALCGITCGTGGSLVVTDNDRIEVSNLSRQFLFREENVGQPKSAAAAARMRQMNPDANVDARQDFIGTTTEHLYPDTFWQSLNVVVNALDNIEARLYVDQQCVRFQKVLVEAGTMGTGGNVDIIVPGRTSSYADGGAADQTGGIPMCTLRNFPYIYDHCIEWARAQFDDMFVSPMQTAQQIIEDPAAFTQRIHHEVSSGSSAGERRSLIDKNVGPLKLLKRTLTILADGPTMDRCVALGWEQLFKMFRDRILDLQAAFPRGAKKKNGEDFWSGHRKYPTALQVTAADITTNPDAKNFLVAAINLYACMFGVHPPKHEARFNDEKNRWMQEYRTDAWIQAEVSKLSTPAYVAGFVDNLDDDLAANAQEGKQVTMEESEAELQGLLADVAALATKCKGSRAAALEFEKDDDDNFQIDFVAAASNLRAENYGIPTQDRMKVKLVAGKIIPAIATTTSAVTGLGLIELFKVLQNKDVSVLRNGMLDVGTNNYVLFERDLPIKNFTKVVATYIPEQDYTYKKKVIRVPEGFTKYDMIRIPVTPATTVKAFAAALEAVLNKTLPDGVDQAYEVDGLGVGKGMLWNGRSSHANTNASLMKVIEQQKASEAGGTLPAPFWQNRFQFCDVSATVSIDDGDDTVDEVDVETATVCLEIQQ

[3] = molecular target: AMP-activated protein kinase, AMPK (Homo sapiens) (UniProt P54646+O43741+P54619+Q9UGJ0+Q9Y478+Q13131+Q9UGI9); test: AMP-dependent Kinase enzyme assay. An in vitro enzyme assay that detects ADP turnover that is directly proportional to AMPK activity. This uses naive AMPK that is activated during the assay with MK-8722; assay type: functional; settings: 30 µM
[4] = molecular target: Sialic acid-binding Ig-like lectin 9 (Homo sapiens) (UniProt Q9Y336); test: Hs-Siglec9 ALPHAscreen SOP 20170721; settings: 10 µM
Chain of Sialic acid-binding Ig-like lectin 9 (Homo sapiens) (Q9Y336 whole entry): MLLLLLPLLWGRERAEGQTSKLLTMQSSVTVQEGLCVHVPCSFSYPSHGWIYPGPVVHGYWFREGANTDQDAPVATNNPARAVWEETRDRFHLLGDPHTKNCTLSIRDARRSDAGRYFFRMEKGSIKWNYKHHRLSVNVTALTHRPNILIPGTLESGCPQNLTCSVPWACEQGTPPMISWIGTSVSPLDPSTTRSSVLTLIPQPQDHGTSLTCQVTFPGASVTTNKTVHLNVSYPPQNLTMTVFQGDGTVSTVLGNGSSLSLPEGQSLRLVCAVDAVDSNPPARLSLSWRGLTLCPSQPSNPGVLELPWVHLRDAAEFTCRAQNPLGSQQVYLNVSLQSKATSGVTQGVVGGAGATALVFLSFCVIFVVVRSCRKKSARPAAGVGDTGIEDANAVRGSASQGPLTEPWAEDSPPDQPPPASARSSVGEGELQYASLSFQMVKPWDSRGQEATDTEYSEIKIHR

Trypanosoma cruzi = test: Trypanosoma cruzi phosphomannomutase and mannose-1-phosphate guanylyltransferase assay; assay type: functional; settings: 10 µM
[5] = molecular target: T2, Arginase-2, mitochondrial (Homo sapiens) (UniProt P78540); test: in vitro enzyme assay to detect the production of urea directly proportional to the activity of Arginase II; assay type: functional; settings: 33.3 µM; further: in the data most compounds retested in dose-response had high values
T2 sequence (whole entry): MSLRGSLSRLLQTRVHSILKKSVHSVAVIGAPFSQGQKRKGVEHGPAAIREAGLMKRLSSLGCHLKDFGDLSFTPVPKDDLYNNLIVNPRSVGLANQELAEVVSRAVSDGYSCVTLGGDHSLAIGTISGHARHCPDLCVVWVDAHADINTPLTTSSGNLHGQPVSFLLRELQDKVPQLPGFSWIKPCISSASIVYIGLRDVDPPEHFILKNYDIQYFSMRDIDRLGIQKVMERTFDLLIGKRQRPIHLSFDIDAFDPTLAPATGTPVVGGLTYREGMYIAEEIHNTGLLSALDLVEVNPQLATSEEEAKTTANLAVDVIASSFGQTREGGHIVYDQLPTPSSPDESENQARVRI

[6] = molecular target: T3, Proteasome subunit beta (Trypanosoma cruzi) (UniProt O96673); test: Trypanosoma cruzi proteasome chymotrypsin-like activity (TcProtChymo) assay.; further: in the data most compounds retested in dose-response had high values; assay type: functional; settings: 9.37 µM
T3 sequence (whole entry): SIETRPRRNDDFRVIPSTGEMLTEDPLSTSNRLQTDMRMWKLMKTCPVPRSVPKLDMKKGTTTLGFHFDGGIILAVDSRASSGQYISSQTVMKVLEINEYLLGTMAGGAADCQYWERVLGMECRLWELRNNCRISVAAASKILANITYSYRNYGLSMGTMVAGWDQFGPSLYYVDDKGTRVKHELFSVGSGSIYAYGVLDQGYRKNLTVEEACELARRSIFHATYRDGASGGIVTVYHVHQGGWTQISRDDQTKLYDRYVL

Homo sapiens = organism: Homo sapiens; test: To identify inhibition of the IFN signalling (Jak-Stat) pathway via expression of an eGFP reporter gene under the control of an IFN-stimulated response element (ISRE) containing MxA promoter.; assay type: functional; settings: 30 µM
[7] = molecular target: T4, Tyrosyl-tRNA synthetase, putative (Trypanosoma cruzi (strain CL Brener)) (UniProt Q4DSP6); test: Trypanosoma cruzi tyrosyl tRNA synthetase (TcYRS) _High Tyrosine SOP; assay type: functional; settings: 30 µM; further: in the data most compounds retested in dose-response had high values
T4 sequence (whole entry): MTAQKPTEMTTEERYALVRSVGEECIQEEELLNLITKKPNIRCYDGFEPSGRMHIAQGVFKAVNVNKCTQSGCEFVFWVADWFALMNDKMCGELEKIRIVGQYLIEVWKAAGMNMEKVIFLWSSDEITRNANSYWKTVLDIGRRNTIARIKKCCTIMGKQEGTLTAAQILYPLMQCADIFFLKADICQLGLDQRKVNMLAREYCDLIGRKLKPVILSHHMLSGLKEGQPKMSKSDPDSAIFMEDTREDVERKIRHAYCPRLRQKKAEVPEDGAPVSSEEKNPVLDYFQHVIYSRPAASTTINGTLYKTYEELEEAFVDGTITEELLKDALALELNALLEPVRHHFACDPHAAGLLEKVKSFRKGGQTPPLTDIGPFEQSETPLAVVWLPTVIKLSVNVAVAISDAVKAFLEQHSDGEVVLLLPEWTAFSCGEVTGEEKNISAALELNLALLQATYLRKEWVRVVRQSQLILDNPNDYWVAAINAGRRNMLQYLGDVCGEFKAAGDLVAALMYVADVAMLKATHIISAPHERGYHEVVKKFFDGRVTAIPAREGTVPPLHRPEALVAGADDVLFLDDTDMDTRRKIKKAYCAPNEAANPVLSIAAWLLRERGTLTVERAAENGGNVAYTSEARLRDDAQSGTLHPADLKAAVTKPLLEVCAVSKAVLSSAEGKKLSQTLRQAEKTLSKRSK

[8] = molecular target: T4, Tyrosyl-tRNA synthetase, putative (Trypanosoma cruzi (strain CL Brener)); test: Trypanosoma cruzi tyrosyl tRNA synthetase (TcYRS) SOP; assay type: functional; settings: 30 µM
[9] = molecular target: Chromo domain-containing protein 1 (Saccharomyces cerevisiae (strain ATCC 204508 / S288c) (Baker's yeast)) (UniProt P32657); test: ScCHD-1 Enzyme Inhibition Assay; assay type: functional; settings: 30 µM; further: in the data most compounds retested in dose-response had high values
Chain of Chromo domain-containing protein 1 (Saccharomyces cerevisiae (strain ATCC 204508 / S288c) (Baker's yeast)) (P32657 whole entry, the tested form may be a part): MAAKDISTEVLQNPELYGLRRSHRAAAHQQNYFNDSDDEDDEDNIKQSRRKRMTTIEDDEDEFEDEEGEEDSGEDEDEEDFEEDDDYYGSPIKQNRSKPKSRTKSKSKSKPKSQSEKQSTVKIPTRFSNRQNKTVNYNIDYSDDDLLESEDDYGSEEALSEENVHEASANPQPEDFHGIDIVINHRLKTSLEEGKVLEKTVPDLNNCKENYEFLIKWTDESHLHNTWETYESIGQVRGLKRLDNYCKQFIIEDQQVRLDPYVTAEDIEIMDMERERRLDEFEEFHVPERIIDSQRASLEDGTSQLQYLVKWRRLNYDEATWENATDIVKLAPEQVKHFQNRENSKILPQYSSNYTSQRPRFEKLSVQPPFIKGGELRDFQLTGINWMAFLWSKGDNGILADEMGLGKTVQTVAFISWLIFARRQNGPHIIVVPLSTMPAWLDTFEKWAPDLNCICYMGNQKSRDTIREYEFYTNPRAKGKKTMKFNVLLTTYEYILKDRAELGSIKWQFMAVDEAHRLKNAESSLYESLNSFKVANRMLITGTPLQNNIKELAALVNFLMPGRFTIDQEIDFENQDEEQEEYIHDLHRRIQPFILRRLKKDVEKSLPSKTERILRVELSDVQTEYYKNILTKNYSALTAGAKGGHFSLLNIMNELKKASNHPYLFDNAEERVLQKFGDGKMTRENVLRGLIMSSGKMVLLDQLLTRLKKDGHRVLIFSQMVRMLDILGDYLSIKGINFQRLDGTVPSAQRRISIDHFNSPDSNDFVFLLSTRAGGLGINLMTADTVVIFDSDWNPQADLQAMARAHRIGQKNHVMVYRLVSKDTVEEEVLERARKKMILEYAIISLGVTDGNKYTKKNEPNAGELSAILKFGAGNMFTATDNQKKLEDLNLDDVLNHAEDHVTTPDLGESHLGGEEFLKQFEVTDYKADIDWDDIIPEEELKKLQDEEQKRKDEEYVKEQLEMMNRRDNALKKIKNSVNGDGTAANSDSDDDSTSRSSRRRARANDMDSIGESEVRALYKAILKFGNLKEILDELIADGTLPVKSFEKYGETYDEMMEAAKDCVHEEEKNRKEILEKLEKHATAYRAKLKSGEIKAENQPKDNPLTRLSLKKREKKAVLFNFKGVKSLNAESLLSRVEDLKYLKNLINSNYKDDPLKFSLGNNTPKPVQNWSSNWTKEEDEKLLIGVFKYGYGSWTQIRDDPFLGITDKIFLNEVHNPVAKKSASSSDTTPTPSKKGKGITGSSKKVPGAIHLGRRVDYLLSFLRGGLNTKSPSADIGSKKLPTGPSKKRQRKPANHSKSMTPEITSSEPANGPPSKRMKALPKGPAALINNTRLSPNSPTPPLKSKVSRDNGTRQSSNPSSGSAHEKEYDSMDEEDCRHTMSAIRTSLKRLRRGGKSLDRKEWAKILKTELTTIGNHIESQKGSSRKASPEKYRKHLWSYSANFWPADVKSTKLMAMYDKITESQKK

| SMILES | Percent Effect [1] | Percent Effect [2] | Percent Effect [3] | Percent Effect [4] | Percent Effect (Trypanosoma cruzi) | Percent Effect [5] | Percent Effect [6] | Percent Effect (Homo sapiens) | Percent Effect [7] | Percent Effect [8] | Percent Effect [9] |
| --- | --- | --- | --- | --- | --- | --- | --- | --- | --- | --- | --- |
| O=C(CO)N1C[C@H]2CC[C@@H]1CN(C1Cc3ccccc3C1)C2 | -5.84% | 5.41% | -17.8% | -1.59% | -1.86% | 1.74% | 5.75% | 3.96% | 1.07% | 8.64% | -4.67% |
| O=C(CCn1cccn1)N1C[C@@H]2CC[C@H](C1)N(Cc1ccccn1)C2=O | -3.32% | 5.41% | -4.57% | 4.2% | 2.51% | 0.476% | 1.72% | 3.77% | 5.82% | 14.6% | -3.35% |
| Cc1ccc(CN2CCC3(CC(C(=O)NCC4CC4)=NO3)C2)cc1C (stereo not given) | -4.16% | 2.67% | 7.69% | -4.65% | -4.05% | -64% | 0.684% | 2% | 0% | 7.5% | -7.33% |
| CN1CCCN(C(=O)c2ccc3c(c2)nc(N2CCOCC2)n3C)CC1 | -0.416% | 4.17% | -3.77% | -0.695% | -3.6% | -0.883% | 18.2% | 21.6% | 2.1% | 2.56% | -1.63% |
| Fc1cccnc1OC[C@@]12CCO[C@@H]1CCN(CC1CCOCC1)C2 | -3.83% | 8.11% | -6.9% | 22.7% | 4.01% | -0.744% | 14.3% | 12.2% | 6.45% | 13.6% | -9.09% |
